# Laboratory results as given in paper PMC7862700, “An all-to-all approach to the identification of sequence-specific readers for epigenetic DNA modifications on cytosine”.
# How the values were obtained:
# Experiment in all cases: DAPPL (digital affinity profiling via proximity ligation, sequencing); 10 mM Tris-HCl pH 7.5, 50 mM NaCl, 1 mM DTT, 4% glycerol, room temperature, 30 min; GST-TFs on glutathione beads, 16-mer random dsDNA library, 0.1% formaldehyde crosslink after washing; high values mean tight binding
# HSF1 = HSF1 (Homo sapiens, UniProt Q00613 1-529); details: protein: recombinant; tags: N-terminal GST; chain copies: 3; dsDNA, one strand shown
# In short: (§1)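 Pools were built from human transcription factors expressed in yeast as GST fusions, captured on glutathione beads and DNA-barcoded, along with a tag-only sample. Incubation with 200 nmole of a 16-mer random double-stranded DNA library lasted 30 min at room temperature in Tris/NaCl/DTT/glycerol buffer, and was followed by washing, 0.1% formaldehyde crosslinking, proximity ligation, PCR amplification and Illumina NextSeq500 sequencing. Binding signal is the quotient of each hexamer's read frequency for a factor and its frequency for the tag-only sample.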
# CRX = CRX (Homo sapiens, UniProt O43186 1-299); details: protein: recombinant; tags: N-terminal GST; dsDNA, one strand shown
# In short: as §1
# ELF3 = molecular target: T1, ELF3 (Homo sapiens, UniProt P78545 1-371); details: protein: recombinant; tags: N-terminal GST; dsDNA, one strand shown
# T1 sequence: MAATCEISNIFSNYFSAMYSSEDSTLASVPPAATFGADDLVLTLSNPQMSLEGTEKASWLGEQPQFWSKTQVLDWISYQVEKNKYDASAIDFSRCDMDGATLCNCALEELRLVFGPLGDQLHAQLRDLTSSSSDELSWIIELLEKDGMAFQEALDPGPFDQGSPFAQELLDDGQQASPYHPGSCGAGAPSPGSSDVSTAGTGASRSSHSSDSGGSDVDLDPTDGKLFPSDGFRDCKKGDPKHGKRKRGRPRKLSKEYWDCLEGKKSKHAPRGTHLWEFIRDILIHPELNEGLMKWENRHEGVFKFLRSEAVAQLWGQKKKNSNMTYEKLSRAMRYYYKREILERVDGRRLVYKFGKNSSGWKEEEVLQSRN
# In short: as §1
# ETV2 = molecular target: T2, ETV2 (Homo sapiens, UniProt O00321 1-342); details: protein: recombinant; tags: N-terminal GST; dsDNA, one strand shown
# T2 sequence: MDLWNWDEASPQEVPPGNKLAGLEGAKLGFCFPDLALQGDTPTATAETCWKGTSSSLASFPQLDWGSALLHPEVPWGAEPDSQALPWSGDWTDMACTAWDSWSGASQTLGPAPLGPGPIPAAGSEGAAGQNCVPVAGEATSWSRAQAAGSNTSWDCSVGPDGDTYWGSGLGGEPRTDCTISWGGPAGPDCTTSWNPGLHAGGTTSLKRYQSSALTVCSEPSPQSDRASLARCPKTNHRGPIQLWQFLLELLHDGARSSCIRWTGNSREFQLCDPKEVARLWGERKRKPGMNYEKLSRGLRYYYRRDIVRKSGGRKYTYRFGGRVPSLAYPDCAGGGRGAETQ
# In short: as §1
# EHF = molecular target: T3, EHF (Homo sapiens, UniProt Q9NZC4 1-300); details: protein: recombinant; tags: N-terminal GST; dsDNA, one strand shown
# T3 sequence: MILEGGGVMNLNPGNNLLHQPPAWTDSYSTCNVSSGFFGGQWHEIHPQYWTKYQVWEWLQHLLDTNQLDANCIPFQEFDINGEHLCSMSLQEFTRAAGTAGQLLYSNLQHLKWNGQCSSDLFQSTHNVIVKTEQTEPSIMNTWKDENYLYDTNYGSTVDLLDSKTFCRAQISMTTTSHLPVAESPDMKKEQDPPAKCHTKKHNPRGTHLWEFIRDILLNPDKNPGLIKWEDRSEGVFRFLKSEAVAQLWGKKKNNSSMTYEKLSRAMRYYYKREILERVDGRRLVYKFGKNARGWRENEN
# In short: as §1
# ETV6 = ETV6 (Homo sapiens, UniProt P41212 1-452); details: protein: recombinant; tags: N-terminal GST; dsDNA, one strand shown
# In short: as §1
# ERG = molecular target: T4, ERG (Homo sapiens, UniProt P11308 1-479); details: protein: recombinant; tags: N-terminal GST; dsDNA, one strand shown
# T4 sequence: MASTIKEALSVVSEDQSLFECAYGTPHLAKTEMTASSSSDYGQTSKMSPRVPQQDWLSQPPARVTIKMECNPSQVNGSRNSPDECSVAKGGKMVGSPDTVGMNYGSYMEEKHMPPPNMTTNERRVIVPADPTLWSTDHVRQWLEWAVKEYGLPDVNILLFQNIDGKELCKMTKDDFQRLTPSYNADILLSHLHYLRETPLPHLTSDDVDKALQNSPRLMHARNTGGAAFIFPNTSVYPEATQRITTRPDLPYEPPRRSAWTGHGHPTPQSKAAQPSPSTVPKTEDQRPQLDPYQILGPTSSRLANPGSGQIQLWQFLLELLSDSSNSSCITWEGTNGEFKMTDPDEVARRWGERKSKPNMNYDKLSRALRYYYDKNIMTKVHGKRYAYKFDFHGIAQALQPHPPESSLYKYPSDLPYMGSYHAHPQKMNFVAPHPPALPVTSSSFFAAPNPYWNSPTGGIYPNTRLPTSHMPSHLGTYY
# In short: as §1
# FEV = molecular target: T5, FEV (Homo sapiens, UniProt Q99581 1-238); details: protein: recombinant; tags: N-terminal GST; dsDNA, one strand shown
# T5 sequence: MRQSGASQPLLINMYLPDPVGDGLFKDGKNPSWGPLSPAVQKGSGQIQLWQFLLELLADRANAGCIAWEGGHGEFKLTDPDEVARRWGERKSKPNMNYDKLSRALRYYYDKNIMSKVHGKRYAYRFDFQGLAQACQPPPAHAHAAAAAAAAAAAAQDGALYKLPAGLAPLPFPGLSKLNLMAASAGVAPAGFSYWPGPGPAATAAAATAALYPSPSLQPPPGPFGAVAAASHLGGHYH
# In short: as §1
# SPDEF = molecular target: T6, SPDEF (Homo sapiens, UniProt O95238 1-335); details: protein: recombinant; tags: N-terminal GST; dsDNA, one strand shown
# T6 sequence: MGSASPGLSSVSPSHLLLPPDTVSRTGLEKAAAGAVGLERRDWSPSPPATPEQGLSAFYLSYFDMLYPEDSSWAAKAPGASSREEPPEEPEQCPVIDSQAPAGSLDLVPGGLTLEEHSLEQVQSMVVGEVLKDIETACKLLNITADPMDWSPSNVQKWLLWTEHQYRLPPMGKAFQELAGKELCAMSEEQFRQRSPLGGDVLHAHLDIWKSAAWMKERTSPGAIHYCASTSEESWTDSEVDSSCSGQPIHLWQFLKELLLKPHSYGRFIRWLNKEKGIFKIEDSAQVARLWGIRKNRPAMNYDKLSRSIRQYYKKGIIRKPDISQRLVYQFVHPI
# In short: as §1
# ELF5 = molecular target: T7, ELF5 (Homo sapiens, UniProt Q9UKW6-2 1-255); details: protein: recombinant; tags: N-terminal GST; dsDNA, one strand shown
# T7 sequence: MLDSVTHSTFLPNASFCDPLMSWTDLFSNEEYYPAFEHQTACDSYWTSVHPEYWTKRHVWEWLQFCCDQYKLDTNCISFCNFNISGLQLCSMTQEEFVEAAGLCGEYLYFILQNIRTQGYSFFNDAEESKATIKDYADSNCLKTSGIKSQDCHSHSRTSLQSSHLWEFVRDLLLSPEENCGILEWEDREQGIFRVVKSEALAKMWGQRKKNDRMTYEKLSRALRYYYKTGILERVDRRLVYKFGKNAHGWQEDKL
# In short: as §1
# ETV3 = molecular target: T8, ETV3 (Homo sapiens, UniProt P41162-2 1-143); details: protein: recombinant; tags: N-terminal GST; dsDNA, one strand shown
# T8 sequence: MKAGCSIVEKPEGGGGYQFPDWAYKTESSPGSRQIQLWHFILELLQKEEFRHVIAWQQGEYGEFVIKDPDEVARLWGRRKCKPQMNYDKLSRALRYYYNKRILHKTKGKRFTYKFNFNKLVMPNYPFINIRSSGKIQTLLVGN
# In short: as §1
# ELK1 = molecular target: T9, ELK1 (Homo sapiens, UniProt P19419 1-428); details: protein: recombinant; tags: N-terminal GST; dsDNA, one strand shown
# T9 sequence: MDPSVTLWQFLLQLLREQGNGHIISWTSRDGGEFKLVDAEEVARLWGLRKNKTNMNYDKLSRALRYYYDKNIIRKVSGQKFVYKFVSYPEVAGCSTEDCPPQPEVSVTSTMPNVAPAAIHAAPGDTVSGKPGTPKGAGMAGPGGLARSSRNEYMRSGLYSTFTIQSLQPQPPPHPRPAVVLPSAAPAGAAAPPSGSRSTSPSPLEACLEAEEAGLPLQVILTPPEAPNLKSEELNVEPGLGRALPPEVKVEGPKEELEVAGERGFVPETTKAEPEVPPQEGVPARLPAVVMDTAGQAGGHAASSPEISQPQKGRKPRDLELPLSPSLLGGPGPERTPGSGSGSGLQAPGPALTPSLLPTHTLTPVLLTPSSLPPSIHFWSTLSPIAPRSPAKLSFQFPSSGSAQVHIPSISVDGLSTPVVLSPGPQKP
# In short: as §1
# GABPA = molecular target: T10, GABPA (Homo sapiens, UniProt Q06546 1-454); details: protein: recombinant; tags: N-terminal GST; dsDNA, one strand shown
# T10 sequence: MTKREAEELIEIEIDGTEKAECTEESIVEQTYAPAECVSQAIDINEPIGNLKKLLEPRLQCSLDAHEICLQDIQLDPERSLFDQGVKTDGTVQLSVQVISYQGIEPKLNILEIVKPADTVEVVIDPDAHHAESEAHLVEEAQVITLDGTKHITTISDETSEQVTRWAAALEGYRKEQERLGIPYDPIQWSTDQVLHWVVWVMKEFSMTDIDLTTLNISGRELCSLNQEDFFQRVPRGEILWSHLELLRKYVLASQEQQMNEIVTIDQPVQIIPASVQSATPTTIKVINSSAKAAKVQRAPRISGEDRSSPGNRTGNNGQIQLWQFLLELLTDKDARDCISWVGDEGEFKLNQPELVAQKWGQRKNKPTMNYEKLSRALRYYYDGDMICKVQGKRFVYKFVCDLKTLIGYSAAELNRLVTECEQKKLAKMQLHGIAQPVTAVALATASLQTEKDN
# In short: as §1
# ETV3L = molecular target: T11, ETV3L (Homo sapiens, UniProt Q6ZN32 1-361); details: protein: recombinant; tags: N-terminal GST; dsDNA, one strand shown
# T11 sequence: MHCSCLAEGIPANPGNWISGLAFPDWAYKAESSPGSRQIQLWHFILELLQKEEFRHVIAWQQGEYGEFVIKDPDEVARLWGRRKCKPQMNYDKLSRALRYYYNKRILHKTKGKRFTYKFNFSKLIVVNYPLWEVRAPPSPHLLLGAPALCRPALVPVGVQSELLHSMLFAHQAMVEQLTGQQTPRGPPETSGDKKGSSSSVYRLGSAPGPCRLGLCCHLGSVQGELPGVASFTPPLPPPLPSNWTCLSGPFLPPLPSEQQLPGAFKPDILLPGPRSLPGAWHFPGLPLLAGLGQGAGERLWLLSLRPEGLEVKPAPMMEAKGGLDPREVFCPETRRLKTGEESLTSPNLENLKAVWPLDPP
# In short: as §1
# Chain of HSF1 (Q00613 whole entry, the tested form may be a part): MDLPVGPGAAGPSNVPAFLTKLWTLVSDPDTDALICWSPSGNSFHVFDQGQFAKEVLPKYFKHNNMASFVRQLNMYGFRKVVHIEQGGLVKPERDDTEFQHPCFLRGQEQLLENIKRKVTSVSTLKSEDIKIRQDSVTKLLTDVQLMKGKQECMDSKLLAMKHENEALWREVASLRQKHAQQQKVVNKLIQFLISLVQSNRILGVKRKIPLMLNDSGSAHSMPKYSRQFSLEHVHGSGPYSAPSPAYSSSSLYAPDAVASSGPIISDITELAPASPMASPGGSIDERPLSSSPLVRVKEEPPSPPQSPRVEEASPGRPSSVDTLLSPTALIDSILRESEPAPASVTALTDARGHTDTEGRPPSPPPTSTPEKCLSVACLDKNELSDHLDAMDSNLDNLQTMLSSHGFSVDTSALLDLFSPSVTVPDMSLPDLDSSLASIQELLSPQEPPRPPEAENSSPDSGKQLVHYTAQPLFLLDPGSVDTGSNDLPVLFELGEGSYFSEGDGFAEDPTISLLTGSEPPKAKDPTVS
# Chain of CRX (O43186 whole entry): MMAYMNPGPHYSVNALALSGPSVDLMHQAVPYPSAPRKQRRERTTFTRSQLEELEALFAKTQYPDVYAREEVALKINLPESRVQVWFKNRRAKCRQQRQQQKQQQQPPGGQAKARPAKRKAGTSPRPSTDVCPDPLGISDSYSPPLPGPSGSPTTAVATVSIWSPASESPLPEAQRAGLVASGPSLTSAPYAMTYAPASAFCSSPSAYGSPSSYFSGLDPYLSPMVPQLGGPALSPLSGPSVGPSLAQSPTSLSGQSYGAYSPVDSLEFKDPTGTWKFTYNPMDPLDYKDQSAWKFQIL
# Chain of ETV6 (P41212 whole entry): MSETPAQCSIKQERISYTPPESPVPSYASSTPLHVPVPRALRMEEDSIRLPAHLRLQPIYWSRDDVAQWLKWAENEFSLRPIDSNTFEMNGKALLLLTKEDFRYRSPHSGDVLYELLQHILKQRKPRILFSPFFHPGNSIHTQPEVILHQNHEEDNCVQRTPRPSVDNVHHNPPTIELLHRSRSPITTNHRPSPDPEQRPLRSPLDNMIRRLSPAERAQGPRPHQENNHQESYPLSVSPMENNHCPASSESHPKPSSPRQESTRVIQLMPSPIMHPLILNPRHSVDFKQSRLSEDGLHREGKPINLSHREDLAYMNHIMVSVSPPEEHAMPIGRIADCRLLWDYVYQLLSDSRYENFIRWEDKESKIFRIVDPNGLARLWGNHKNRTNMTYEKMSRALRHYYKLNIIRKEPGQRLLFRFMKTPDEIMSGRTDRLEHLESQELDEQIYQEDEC
sequence,measurement,setting,value
GATTAG,binding signal,HSF1,"2.22 fold enrichment (6-mer frequency, TF over GST control)"
same,binding signal,CRX,"3.62 fold enrichment (6-mer frequency, TF over GST control)"
TCGAGA,binding signal,HSF1,"2.36 fold enrichment (6-mer frequency, TF over GST control)"
same,binding signal,CRX,"1.01 fold enrichment (6-mer frequency, TF over GST control)"
GATCTG,binding signal,HSF1,"1.07 fold enrichment (6-mer frequency, TF over GST control)"
same,binding signal,CRX,"1.09 fold enrichment (6-mer frequency, TF over GST control)"
TCGTAA,binding signal,HSF1,"1.12 fold enrichment (6-mer frequency, TF over GST control)"
same,binding signal,CRX,"1.15 fold enrichment (6-mer frequency, TF over GST control)"
TACGAG,binding signal,HSF1,"1.26 fold enrichment (6-mer frequency, TF over GST control)"
same,binding signal,ELF3,"1.02 fold enrichment (6-mer frequency, TF over GST control)"
same,binding signal,CRX,"1.05 fold enrichment (6-mer frequency, TF over GST control)"
ACGCGA,binding signal,HSF1,"1.04 fold enrichment (6-mer frequency, TF over GST control)"
same,binding signal,ETV2,"1.02 fold enrichment (6-mer frequency, TF over GST control)"
GGTTAA,binding signal,HSF1,"1.02 fold enrichment (6-mer frequency, TF over GST control)"
same,binding signal,ELF3,"1.03 fold enrichment (6-mer frequency, TF over GST control)"
same,binding signal,CRX,"1.31 fold enrichment (6-mer frequency, TF over GST control)"
TTAGGA,binding signal,EHF,"1 fold enrichment (6-mer frequency, TF over GST control)"
same,binding signal,HSF1,"1.28 fold enrichment (6-mer frequency, TF over GST control)"
same,binding signal,ELF3,"1.02 fold enrichment (6-mer frequency, TF over GST control)"
same,binding signal,CRX,"1.77 fold enrichment (6-mer frequency, TF over GST control)"
same,binding signal,ETV6,"1 fold enrichment (6-mer frequency, TF over GST control)"
CGGATT,binding signal,ERG,"1 fold enrichment (6-mer frequency, TF over GST control)"
same,binding signal,FEV,"1.44 fold enrichment (6-mer frequency, TF over GST control)"
same,binding signal,HSF1,"1.56 fold enrichment (6-mer frequency, TF over GST control)"
same,binding signal,ELF3,"1.01 fold enrichment (6-mer frequency, TF over GST control)"
same,binding signal,CRX,"2.48 fold enrichment (6-mer frequency, TF over GST control)"
same,binding signal,SPDEF,"1.42 fold enrichment (6-mer frequency, TF over GST control)"
same,binding signal,ELF5,"1.01 fold enrichment (6-mer frequency, TF over GST control)"
same,binding signal,ETV3,"1.04 fold enrichment (6-mer frequency, TF over GST control)"
TCGAGT,binding signal,ELK1,"1.01 fold enrichment (6-mer frequency, TF over GST control)"
same,binding signal,GABPA,"1 fold enrichment (6-mer frequency, TF over GST control)"
same,binding signal,HSF1,"1.41 fold enrichment (6-mer frequency, TF over GST control)"
same,binding signal,ETV3L,"1.06 fold enrichment (6-mer frequency, TF over GST control)"
